From PubChem BioAssay (NCATS)
Where “and” joins values, the source holds several entries; their conditions need not be identical. Equal entries are not always repeated. Results filed as inconclusive are left out. Calls of active or inactive are those of the source. Unless noted, the call rests on the fitted dose curve; in most records, active means well fitted curve in either direction with a large enough effect (not every such curve was filed as active); inconclusive means small, poorly fitted or top-dose-only effect, or another doubt; inactive means flat fitted curve, though single readings scatter.

Key:
[1] = AP1 Signaling Pathway (AID 357); settings: ME-180 (cervical carcinoma) AP-1-bla reporter, EGF-induced, beta-lactamase ratio, 5 h;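 further: ME-180 reporter cells stimulated with EGF at its EC50 level; on the % scale 0 is the no-effect control and ±100 the full control effect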
Outline: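 Cells are seeded overnight, exposed to compound titrations and an EC50 level of EGF for 5 hours at 37 °C, then loaded with CCF4 dye for 2.5 hours. Beta-lactamase activity under the AP-1 element is read as a blue/green ratio.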

[2] = target: Cytochrome P450 1A2 (Homo sapiens) (UniProt P05177); test: p450-cyp1a2 (AID 410; calls by dose curve; further: potency means the concentration at half of the fitted maximal effect;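 on activity change, negative = inhibition: -100% = full effect of reference inhibitor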); settings: recombinant CYP1A2, luciferin-ME demethylation, luminescence; series mostly up to 57 µM
Sequence of Cytochrome P450 1A2 (Homo sapiens) (P05177 whole entry, looked up): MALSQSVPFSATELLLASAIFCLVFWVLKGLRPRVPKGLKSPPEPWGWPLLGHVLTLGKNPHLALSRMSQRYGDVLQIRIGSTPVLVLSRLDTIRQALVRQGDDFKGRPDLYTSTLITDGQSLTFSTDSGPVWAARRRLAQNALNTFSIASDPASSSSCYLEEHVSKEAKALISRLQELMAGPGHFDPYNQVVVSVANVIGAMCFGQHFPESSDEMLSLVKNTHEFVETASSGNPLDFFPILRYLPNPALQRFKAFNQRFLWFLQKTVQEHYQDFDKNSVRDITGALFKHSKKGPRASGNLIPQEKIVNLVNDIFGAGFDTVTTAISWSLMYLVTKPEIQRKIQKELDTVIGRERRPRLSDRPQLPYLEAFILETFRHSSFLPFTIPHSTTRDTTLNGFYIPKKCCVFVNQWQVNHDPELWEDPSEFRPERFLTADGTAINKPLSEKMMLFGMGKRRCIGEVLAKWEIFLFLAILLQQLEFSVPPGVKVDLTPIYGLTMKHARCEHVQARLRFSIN
Outline: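 Read-out is luminescence from luciferin produced by CYP1A2 demethylation of Luciferin-ME (100uM, at Km). Detection reagent stopped the 60 min NADPH-dependent reaction; signals were normalized to 57 uM furafylline.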

[3] = NFAT Signaling Pathway (AID 444); settings: Jurkat NFAT-bla M1, carbachol, beta-lactamase ratio, 5 h;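 further: carbachol stimulus at about its EC50 of 1 µM final; on the % scale 0 is the no-effect control and ±100 the full control effect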
Outline: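 Jurkat cells with NFAT-driven β-lactamase reporter and co-expressed M1 receptor, stimulated with carbachol (final 1 uM, ~EC50), compound titration, 5 h at 37 °C. CCF4 loaded 1 h at RT; 460/530 nm ratio gave %activity and AC50.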

[4] = Cell Viability - BJ (AID 421; calls by dose curve;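 further: potency means the concentration at half of the fitted maximal effect; cells exposed to compound for 40 hours at 37 °C before readout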); settings: BJ fibroblast viability, qHTS
Outline: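 Normal human BJ foreskin fibroblasts, 1500/well in complete medium, treated 40 hr at 37 °C. Cellular ATP by CellTiter-Glo luminescence; normalized to DMSO and 100 uM tamoxifen, AC50 from Hill fit.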

[5] = Cell Viability - Jurkat (AID 426;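 active means dose-dependent loss of cell ATP signal giving a full or clear fitted curve, ranked by lower potency value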; further: potency means the concentration at half of the fitted maximal effect); settings: qHTS
Outline: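 Cytotoxicity was scored as loss of cellular ATP, measured by luciferase-based luminescence, in Jurkat clone E6-1 cells after 40 h compound treatment; tamoxifen and doxorubicin served as positive controls.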

[6] = Cell Viability - Hek293 (AID 427;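 active means compounds whose dose-response curve shows a full or clear partial loss of cell viability, called from curve shape rather than a numeric limit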;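 further: potency means the concentration at half of the fitted maximal effect; cells exposed to compound for 40 hours at 37 °C before reading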); settings: qHTS
Outline: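 HEK293 cells in complete medium were exposed to compound for 40 hr at 37 °C, then cellular ATP was read by CellTiter-Glo luminescence. Data were normalized to DMSO (basal) and 100 uM tamoxifen (100% inhibition), and AC50 came from Hill fits.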

[7] = Cell Viability - HepG2 (AID 433; calls by dose curve;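 further: potency means the concentration at half of the fitted maximal effect; potency for ATP loss meaning cytotoxicity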); settings: qHTS
Outline: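 ATP luminescence (CellTiter-Glo) after 40 h compound exposure, 37 °C, HepG2, 1500 cells/well, complete medium. Normalized: DMSO = basal, 100 uM tamoxifen = 100% inhibition. AC50 via standard Hill equation.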

[8] = Cell Viability - MRC5 (AID 434; calls by dose curve;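 further: potency means the concentration at half of the fitted maximal effect; potency reflects cytotoxicity seen as loss of intracellular ATP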); settings: MRC5 lung fibroblast viability, qHTS
Outline: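 ATP luminescence read-out (CellTiter-Glo, 20 min RT) after 40 hr, 37 °C compound exposure of 1500 MRC5 cells/well. Data normalized to DMSO (basal) and 100 uM tamoxifen (100% inhibition); AC50 from standard Hill equation.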

[9] = Cell Viability - SK-N-SH (AID 435; calls by dose curve; further: potency means the concentration at half of the fitted maximal effect); settings: SK-N-SH neuroblastoma cell viability qHTS
Outline: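 CellTiter-Glo ATP luminescence, 20 min RT read; cells pre-plated 5 hr, compound 40 hr at 37 °C, 1500 cells/well, complete medium. Normalized DMSO = 0, 100 uM tamoxifen = 100% inhibition; Hill-fit AC50.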

c1ccc2c(c1)CCCC2C1=NCCN1 (centres undefined)
inactive: activity change, negative = inhibition ([1]; at 17.2 µM (top of the series)) 6.93%

CC[N+](C)(C)c1cccc(O)c1
inactive: activity change, negative = inhibition ([1]; at 17.2 µM (top of the series)) 1.89% and 0.722% | activity change, negative = inhibition ([1]; at 38 µM (top of the series)) 2.69% | Potency [2]

CCCCNc1ccc(C(=O)OCCN(C)C)cc1
inactive: activity change, negative = inhibition ([1]; at 17.2 µM (top of the series)) -19.5% | activity change, negative = inhibition ([1]; at 38 µM (top of the series)) 22.1% | activity change, negative = inhibition ([3]; at 17.2 µM (top of the series)) -27.7%

C[C@H](CS)C(=O)N1CCC[C@H]1C(=O)O
inactive: activity change, negative = inhibition ([1]; at 17.2 µM (top of the series)) -1.77% | activity change, negative = inhibition ([1]; at 38 µM (top of the series)) 3.53% | Potency [2] | activity change, negative = inhibition ([3]; at 17.2 µM (top of the series)) 2% | activity change, negative = inhibition ([3]; at 38 µM (top of the series)) -1.57%

CCCCNc1c(C(=O)OCC)c(C)nc2c1cnn2CC
active: Potency [2] 631 nM and 63.1 nM
inactive: activity change, negative = inhibition ([1]; at 38 µM (top of the series)) -13.4%

C[N+](C)(C)CCOC(N)=O
inactive: activity change, negative = inhibition ([1]; at 38 µM (top of the series)) 21.2% | Potency [2]

c1cc(CN2CCCCC2)cc(OCCCNc2nc3ccccc3s2)c1
inactive: activity change, negative = inhibition ([1]; at 38 µM (top of the series)) 6.03%
active: Potency [2] 15.8 µM and 31.6 µM

CC(C)[N+](C)(CCOC(=O)C1c2ccccc2Oc2ccccc21)C(C)C
active: activity change, negative = inhibition ([3]; at 17.2 µM (top of the series)) -48.1% and -94.6% | activity change, negative = inhibition ([3]; at 38 µM (top of the series)) -63%
inactive: activity change, negative = inhibition ([1]; at 17.2 µM (top of the series)) 12.1% and 5.76% | activity change, negative = inhibition ([1]; at 38 µM (top of the series)) 3.91%

O=C(O)CN(CCOCCOCCN(CC(=O)O)CC(=O)O)CC(=O)O
inactive: activity change, negative = inhibition ([1]; at 38 µM (top of the series)) 4.77% | Potency [2]

FC(F)(F)c1ccccc1-n1ccnc1
inactive: activity change, negative = inhibition ([1]; at 38 µM (top of the series)) 7.15% | activity change, negative = inhibition ([3]; at 38 µM (top of the series)) -3.5%
active: Potency [2] 2.51 µM and 251 nM

NCCCNCCSP(=O)(O)O
inactive: activity change, negative = inhibition ([1]; at 38 µM (top of the series)) 11.2% | Potency [2]

CN=C(NC#N)NCCSCc1nc[nH]c1C
inactive: activity change, negative = inhibition ([1]; at 38 µM (top of the series)) -4.97% | Potency [2] | Potency [4] > 92 µM | Potency [5] > 92 µM | Potency [6] > 92 µM | Potency [7] > 92 µM | Potency [8] > 92 µM | Potency [9] > 92 µM | activity change, negative = inhibition ([3]; at 38 µM (top of the series)) 6.95%

CN(C)C(=O)Oc1ccc[n+](C)c1
inactive: activity change, negative = inhibition ([1]; at 17.2 µM (top of the series)) 8.22% | activity change, negative = inhibition ([1]; at 38 µM (top of the series)) 9.9% | Potency [2] | activity change, negative = inhibition ([3]; at 17.2 µM (top of the series)) 4.78% | activity change, negative = inhibition ([3]; at 38 µM (top of the series)) 12%

CCN(CC)CCNC(=O)c1ccc(NC(C)=O)cc1
inactive: activity change, negative = inhibition ([1]; at 17.2 µM (top of the series)) -5.32% | activity change, negative = inhibition ([1]; at 38 µM (top of the series)) 9.43% | Potency [2] | activity change, negative = inhibition ([3]; at 17.2 µM (top of the series)) -13.8% | activity change, negative = inhibition ([3]; at 38 µM (top of the series)) -8.68%

CCn1nc(C(=O)O)c(=O)c2cc3c(cc21)OCO3
inactive: activity change, negative = inhibition ([1]; at 17.2 µM (top of the series)) -3.87% and 14.9% | activity change, negative = inhibition ([1]; at 38 µM (top of the series)) -2.22% | activity change, negative = inhibition ([3]; at 17.2 µM (top of the series)) 0.808% and 1.97% | activity change, negative = inhibition ([3]; at 38 µM (top of the series)) 8.98%

Cc1ccc(Cl)c(Nc2ccccc2C(=O)O)c1Cl
inactive: activity change, negative = inhibition ([1]; at 17.2 µM (top of the series)) -18.4% | activity change, negative = inhibition ([1]; at 38 µM (top of the series)) -15.5% | Potency [2]

CN(C)C(=O)Oc1cccc([N+](C)(C)C)c1
inactive: activity change, negative = inhibition ([1]; at 17.2 µM (top of the series)) 6.9% and 1.34% and 7.06% | activity change, negative = inhibition ([1]; at 38 µM (top of the series)) -1.33% | Potency [2] | activity change, negative = inhibition ([3]; at 17.2 µM (top of the series)) -14.6% and 15.5% and 0.313% | activity change, negative = inhibition ([3]; at 38 µM (top of the series)) 13%

O=C(CCNNC(=O)c1ccncc1)NCc1ccccc1
inactive: activity change, negative = inhibition ([1]; at 17.2 µM (top of the series)) -5.47% and 0.412% | activity change, negative = inhibition ([1]; at 38 µM (top of the series)) 1.11% | activity change, negative = inhibition ([3]; at 17.2 µM (top of the series)) -23.8% and -5.87% | activity change, negative = inhibition ([3]; at 38 µM (top of the series)) 4.78%
active: Potency [2] 31.6 µM and 12.6 µM

C#CCN(C)CCCOc1ccc(Cl)cc1Cl
inactive: activity change, negative = inhibition ([1]; at 17.2 µM (top of the series)) -12.7% | activity change, negative = inhibition ([1]; at 38 µM (top of the series)) -0.876% | activity change, negative = inhibition ([3]; at 17.2 µM (top of the series)) -4.25% | activity change, negative = inhibition ([3]; at 38 µM (top of the series)) -1.82%
active: Potency [2] 631 nM and 158 nM

CC(=O)Nc1nnc(S(N)(=O)=O)s1
inactive: activity change, negative = inhibition ([1]; at 17.2 µM (top of the series)) 2.87% | activity change, negative = inhibition ([1]; at 38 µM (top of the series)) 2.53% | Potency [2] | activity change, negative = inhibition ([3]; at 17.2 µM (top of the series)) -0.673% and -9.62% | activity change, negative = inhibition ([3]; at 38 µM (top of the series)) 2.29%

CCn1cc(C(=O)O)c(=O)c2cc3c(cc21)OCO3
inactive: activity change, negative = inhibition ([1]; at 17.2 µM (top of the series)) -4.15% | activity change, negative = inhibition ([1]; at 38 µM (top of the series)) -1.96% | activity change, negative = inhibition ([3]; at 17.2 µM (top of the series)) -7.01% | activity change, negative = inhibition ([3]; at 38 µM (top of the series)) 7.6%
active: Potency [2] 5.01 µM and 2.51 µM

CCCCNC(=O)NS(=O)(=O)c1ccc(C)cc1
inactive: activity change, negative = inhibition ([1]; at 17.2 µM (top of the series)) -5% and 1.1% | activity change, negative = inhibition ([1]; at 38 µM (top of the series)) 6.49% | Potency [2] | Potency [4] > 92 µM | Potency [5] > 92 µM | Potency [6] > 92 µM | Potency [7] > 92 µM | Potency [8] > 92 µM | Potency [9] > 92 µM

COc1cc(Cc2cnc(N)nc2N)cc(OC)c1OC
inactive: activity change, negative = inhibition ([1]; at 17.2 µM (top of the series)) 1.37% | activity change, negative = inhibition ([1]; at 38 µM (top of the series)) -4.63% | Potency [4] > 92 µM | Potency [5] > 92 µM | Potency [6] > 92 µM | Potency [7] > 92 µM | Potency [8] > 92 µM | Potency [9] > 92 µM | activity change, negative = inhibition ([3]; at 17.2 µM (top of the series)) -13.2% | activity change, negative = inhibition ([3]; at 38 µM (top of the series)) -9.42%
